41 compounds from PubChem BioAssay can be followed below.

Active and inactive are the calls of the source. Unless noted, the rule behind the calls is not given here.

The test system of assay [1] is Aerobactin synthetase IucA (Klebsiella pneumoniae, hypervirulent). As to the kind of experiment: biochemical IucA inhibition screen of LOPAC library by absorbance (AID 1346212).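 Note: 100% = no compound wells and 0% = no enzyme wells.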 As to conditions: IucA enzyme assay, absorbance (OD) readout; stronger effect = lower value;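 tested at 8 µM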.
Assay [2] in a line: compounds altering circadian rhythm period length – cell-based, LOPAC library, luminescence reporter (AID 2774).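 Note: values are relative to mean of DMSO wells on each plate.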 As to conditions: circadian reporter cells, at 7 µM, actives lie on both sides.
For assay [3], the system named is Hepatitis C virus NS3 helicase. As to the kind of experiment: blockers of NS3h binding to ssDNA – biochemical, fluorescence polarization, LOPAC1280 library, primary screen (AID 687035; in the data active = inhibition above about 37%). As to conditions: Purified HCV NS3 helicase, Cy5-dT15 ssDNA binding fluorescence polarization; stronger effect = higher value; concentration not given here.
The nature of assay [4]: compounds altering Cy5-DNA-NS3h complex signal – biochemical, LOPAC1280, artefact control for HCV NS3 helicase inhibitor project (AID 687037). As to conditions: Cy5-DNA-NS3h complex fluorescence interference counterscreen. A general note: The purpose of a counterscreen is to sort out artefacts and off-target activity.
Assay [5] can be described thus: viability loss with induced miR-34 in A549 – imaging, A549 dox-inducible miR-34, nuclei and caspase counts, primary screen (AID 1347080;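 active = compounds whose cell count with miR-34 switched on is under 0.7 times the count with it off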). As to conditions: A549 miR-34 inducible, Hoechst nuclei count, 48 h.
A short description of assay [6]: blockers of cellular phospholipid synthesis – cell-based, LOPAC library, screen 4, primary screen (AID 1347384). As to conditions: animal cells, phospholipid biosynthesis inhibition screen; at 10 µM.
Assay [7] can be described thus: galactose survival enhancers in mitochondrial complex I cybrids – cell-based, galactose medium, ATP luminescence, primary screen (AID 1645843;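 active = z-score of at least 1.8 in each of two replicates, scored against plate mean and spread of sample wells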;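 note: positive z means more ATP and so rescue of galactose-driven cybrid death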). As to conditions: complex I mutant cybrid cells, 72 h, stronger effect = higher value.
The mark [8] stands for this setting: measured here: relative caspase fold change +Dox/-Dox.
The mark [9] stands for this setting: measured here: total cells with miR-34 induction, stronger effect = lower value.
Setting [10] is: measured here: total cells without miR-34 induction.

What is called remaining activity is the signal under treatment as a percentage of the control signal. As to `O=C(c1ccc(OCCCc2cnc[nH]2)cc1)C1CC1`, the remaining activity in assay [1] was 100% (inactive).

Take `CCCCCCCCCCCCCCCCCCOC[C@H](COP(=O)([O-])OCC[N+](C)(C)C)OC`: in assay [1], the remaining activity is 119% (inactive).

For `Nc1nnc(-c2cccc(Cl)c2Cl)c(N)n1`, the remaining activity in assay [1] is 114% (inactive).

As to `NCCS(=O)O`, the remaining activity in assay [1] is 101% (inactive).

As to `N#C/C(=C\c1ccc(O)c(O)c1)C(=O)c1ccc(O)c(O)c1`, in assay [1], the remaining activity is 79.7% (inactive).

For the compound `CCN(CC)CC#CCOC(=O)C(O)(c1ccccc1)C1CCCCC1` (centres undefined), the remaining activity in assay [1] was 118% (inactive).

In the case of `Cc1nc2c(OCc3ccccc3)cccn2c1CC#N`, in assay [1], the remaining activity is 126% (inactive).

Consider `O=C(O)CN(CCN(CC(=O)O)CC(=O)O)CCN(CC(=O)O)CC(=O)O`, for which the remaining activity in assay [1] is 90.9% (inactive).

Take `CN(C)S(=O)(=O)c1ccc2c(c1)/C(=C/c1cc3c([nH]1)CCCC3)C(=O)N2`: the remaining activity in assay [1] was 121% (inactive).

As to `Cc1cc(NC(=O)Nc2ccc3c(ccn3C)c2)sn1`, the remaining activity in assay [1] was 122% (inactive).

Consider `NC1CONC1=O` (centres undefined), for which the remaining activity in assay [1] was 120% (inactive).

For the compound `CC(C)NC[C@H](O)COc1ccc(CC(N)=O)cc1`, the remaining activity in assay [1] is 115% (inactive).

In the case of `Fc1ccc(C(OCCCc2cnc[nH]2)c2ccc(F)cc2)cc1`, the remaining activity in assay [1] is 111% (inactive).

Turning to `CC(=O)O[C@H]1C[C@@H]2CC[C@@H]3[C@H](CC[C@@]4(C)[C@H]3C[C@H]([N+]3(C)CCCCC3)[C@@H]4OC(C)=O)[C@@]2(C)C[C@@H]1[N+]1(C)CCCCC1`, the remaining activity in assay [1] was 121% (inactive).

As to `COc1cc2nc(N3CCN(C(=O)OCc4ccccc4)[C@H](C(=O)NC(C)(C)C)C3)nc(N)c2cc1OC`, the remaining activity in assay [1] was 91.6% (inactive).

Take `C#CCN1C(C)=C(C(=O)OC)C(c2cccc([N+](=O)[O-])c2)C(C(=O)OCC)=C1C` (centres undefined): the remaining activity in assay [1] was 112% (inactive).

With `CC[N+](C)(C)c1cccc(O)c1`, in assay [1], the remaining activity is 86.8% (inactive).

With `Cc1nc(N=Nc2ccc(C(=O)O)cc2)c(COP(=O)(O)O)c(C=O)c1O`, the remaining activity in assay [1] is 110% (inactive).

For the compound `O=C1c2ccccc2-c2n[nH]c3cccc1c23`, the remaining activity in assay [1] was 88.6% (inactive).

In the case of `C[C@H](Cc1ccc(O)c(O)c1)[C@@H](C)Cc1ccc(O)c(O)c1`, the remaining activity in assay [1] was 117% (inactive).

Turning to `NCC(O)C1CCCCCCC1` (centres undefined), the remaining activity in assay [1] was 92.7% (inactive).

On to `CC1=C(/C=C/C(C)=C/C=C/C(C)=C/C(=O)Nc2ccc(O)cc2)C(C)(C)CCC1`, for which the remaining activity in assay [1] was 97.1% (inactive).

Consider `CC(=O)O[C@H]1Cc2ccccc2N(C(N)=O)c2ccccc21`, for which the remaining activity in assay [1] was 85% (inactive).

As for `Nc1ccc(CCNc2ncnc3c2ncn3C2OC(CO)C(O)C2O)cc1` (centres undefined), the remaining activity in assay [1] was 124% (inactive).

`COc1ccc(CCn2nnnc2C2(c3ccc(C)cc3)CC2)cc1`: in assay [1], the remaining activity was 115% (inactive).

On to `O=C(CCNNC(=O)c1ccncc1)NCc1ccccc1`, for which the remaining activity in assay [1] is 115% (inactive).

`C[N+](C)(C)CCCCCCCCCC[N+](C)(C)C`: the remaining activity in assay [1] is 91.8% (inactive).

For the compound `CCCCCCCCCCCCCCSCC(=O)O`, the remaining activity in assay [1] was 105% (inactive).

On to `CC(=O)O[C@]1(C(C)=O)CC[C@H]2[C@@H]3C=C(Cl)C4=CC(=O)[C@@H]5C[C@@H]5[C@]4(C)[C@H]3CC[C@@]21C`, for which the remaining activity in assay [1] was 95.7% (inactive).

Consider `C[C@]12C[C@H](O)[C@H]3[C@@H](CCC4=CC(=O)CC[C@@]43C)[C@@H]1CC[C@@H]2C(=O)CO`, for which the remaining activity in assay [1] is 110% (inactive).

As to `O=C(OCCN1CCCCC1)c1c[nH]c2ccccc12`, in assay [1], the remaining activity was 102% (inactive).

Take `CC[C@H]1CN2CCc3cc(OC)c(OC)cc3[C@@H]2C[C@@H]1C[C@H]1NCCc2cc(OC)c(OC)cc21`: in assay [1], the remaining activity was 123% (inactive).

For `c1ccc(C2CN3CCSC3=N2)cc1` (centres undefined), the remaining activity in assay [1] was 92.5% (inactive).

The inhibition is the drop in the measured response relative to a control, in per cent. For `CN1CCc2cc(O)cc3c2[C@H]1Cc1ccc(O)c(O)c1-3`, in assay [2], the period change is 0.03 h (inactive). For the same compound, in assay [3], the inhibition was -2% (inactive). For the same compound, the fluorescence ratio (interference) in assay [4] is 1 (inactive). Also, in assay [1], the remaining activity was 101% (inactive). Further, the figures for the fold change in assay [5] (stronger effect = lower value) and in assay [5] (setting [8]) were 1.01 (inactive) and 1.15, respectively. Besides, the figures for the cell count in assay [5] (setting [9]) and in assay [5] (setting [10]) were 9530 and 9390, respectively. In addition, the compound was called inactive in assay [6]. The z-score in assay [7] was -1.03 (inactive).

With `Nc1ncnc2c1ncn2C1CCCO1` (centres undefined), in assay [1], the remaining activity was 75.8% (inactive).

With `CCCC[N+]1(C)C2CC(OC(=O)[C@H](CO)c3ccccc3)CC1C1OC12` (some centres undefined), the period change in assay [2] is -0.065 h (inactive). For the same compound, the inhibition in assay [3] was -1% (inactive). Also, the fluorescence ratio (interference) in assay [4] is 1 (inactive). The remaining activity in assay [1] was 117% (inactive). Besides, the fold change in assay [5] (stronger effect = lower value) is 0.937 (inactive); in assay [5] (setting [8]) it was 1.39. For the same compound, the cell count is 9870 in assay [5] (setting [9]) and 10500 in assay [5] (setting [10]). Further, the result in assay [6] was inactive. For the same compound, in assay [7], the z-score was 0.72 (inactive).

Consider `Oc1ccc2c3c1O[C@H]1c4oc5ccccc5c4C[C@@]4(O)C(C2)N(CC2CC2)CCC314` (some centres undefined), for which the period change in assay [2] was 0.13 h (inactive). Further, the inhibition in assay [3] is -1% (inactive). In addition, in assay [4], the fluorescence ratio (interference) is 1 (inactive). For the same compound, in assay [1], the remaining activity was 97.5% (inactive). The fold change in assay [5] (stronger effect = lower value) was 1.1 (inactive); in assay [5] (setting [8]), 0.785. Besides, the cell count in assay [5] (setting [9]) was found to be 10600; in assay [5] (setting [10]) it was 9610. In addition, the call in assay [6] was inactive. Besides, the z-score in assay [7] is -0.595 (inactive).

Turning to `NC(Cc1cc(O)c(O)cc1O)C(=O)O` (centres undefined), in assay [2], the period change was 0.12 h (inactive). Further, in assay [3], the inhibition was 22% (inactive). Moreover, the fluorescence ratio (interference) in assay [4] is 0.9 (inactive). The remaining activity in assay [1] is 96.6% (inactive). For the same compound, the fold change is 1.05 (inactive) in assay [5] (stronger effect = lower value) and 0.814 in assay [5] (setting [8]). In addition, the cell count in assay [5] (setting [9]) turned out to be 9010; in assay [5] (setting [10]), 8570. In addition, the outcome in assay [6] was inactive. The z-score in assay [7] was -0.345 (inactive).

On to `CC(N)[C@H](O)c1ccc(O)c(O)c1` (some centres undefined), for which the period change in assay [2] was -0.05 h (inactive). Besides, the inhibition in assay [3] was 0% (inactive). Moreover, the fluorescence ratio (interference) in assay [4] is 1 (inactive). In addition, the remaining activity in assay [1] was 122% (inactive). Moreover, the fold change is 0.943 (inactive) in assay [5] (stronger effect = lower value) and 1.34 in assay [5] (setting [8]). The values for the cell count in assay [5] (setting [9]) and in assay [5] (setting [10]) were 10200 and 10800, respectively. Moreover, the compound was called inactive in assay [6]. Besides, the z-score in assay [7] is -0.925 (inactive).

Turning to `CC(Cc1ccc(OCC(=O)O)cc1)NCC(O)c1cccc(Cl)c1` (centres undefined), the period change in assay [2] is -0.08 h (inactive). Moreover, the inhibition in assay [3] is -4% (inactive). Moreover, the fluorescence ratio (interference) in assay [4] was 1 (inactive). In assay [1], the remaining activity was 122% (inactive). Also, the fold change was 1.04 (inactive) in assay [5] (stronger effect = lower value) and 2.14 in assay [5] (setting [8]). The cell count in assay [5] (setting [9]) was found to be 11000; in assay [5] (setting [10]) it was 10600. For the same compound, the call in assay [6] was inactive. Besides, the z-score in assay [7] is 0.62 (inactive).

On to `C#CCN[C@H](C)Cc1ccccc1`, for which the period change in assay [2] is -0.015 h (inactive). In addition, in assay [3], the inhibition was -2% (inactive). The fluorescence ratio (interference) in assay [4] is 1 (inactive). Also, the remaining activity in assay [1] was 82% (inactive). Further, the values for the fold change in assay [5] (stronger effect = lower value) and in assay [5] (setting [8]) were 0.962 (inactive) and 1.51, respectively. Moreover, the cell count in assay [5] (setting [9]) was determined as 9640; in assay [5] (setting [10]), 10000. Further, the compound was classed as inactive in assay [6]. Moreover, in assay [7], the z-score is 0.54 (inactive).
